# High-throughput results: PubChem, Johns Hopkins Ion Channel Center
# KCNQ2 pot: enhances the rat KCNQ2 potassium channel; B-score at 10 µM; 310,000 tested, 0.54% active; O88943; CHO-K1 KCNQ2, FluxOR thallium flux fluorescence; active compounds read high; AID 2239;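 active = fluorescence ratio B-score at least 3 SD of library B-scores, with initial fluorescence B-score within 3 of them, cut at about 5.3 in these data; same plate scores as AID 2156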;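 also: B-score of peak minus minimum over baseline fluorescence ratio after K+ and Tl+ stimulus; positive B-score means potentiation of KCNQ2 with more thallium influx and brighter signal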
# Target sequence (O88943 whole entry, looked up): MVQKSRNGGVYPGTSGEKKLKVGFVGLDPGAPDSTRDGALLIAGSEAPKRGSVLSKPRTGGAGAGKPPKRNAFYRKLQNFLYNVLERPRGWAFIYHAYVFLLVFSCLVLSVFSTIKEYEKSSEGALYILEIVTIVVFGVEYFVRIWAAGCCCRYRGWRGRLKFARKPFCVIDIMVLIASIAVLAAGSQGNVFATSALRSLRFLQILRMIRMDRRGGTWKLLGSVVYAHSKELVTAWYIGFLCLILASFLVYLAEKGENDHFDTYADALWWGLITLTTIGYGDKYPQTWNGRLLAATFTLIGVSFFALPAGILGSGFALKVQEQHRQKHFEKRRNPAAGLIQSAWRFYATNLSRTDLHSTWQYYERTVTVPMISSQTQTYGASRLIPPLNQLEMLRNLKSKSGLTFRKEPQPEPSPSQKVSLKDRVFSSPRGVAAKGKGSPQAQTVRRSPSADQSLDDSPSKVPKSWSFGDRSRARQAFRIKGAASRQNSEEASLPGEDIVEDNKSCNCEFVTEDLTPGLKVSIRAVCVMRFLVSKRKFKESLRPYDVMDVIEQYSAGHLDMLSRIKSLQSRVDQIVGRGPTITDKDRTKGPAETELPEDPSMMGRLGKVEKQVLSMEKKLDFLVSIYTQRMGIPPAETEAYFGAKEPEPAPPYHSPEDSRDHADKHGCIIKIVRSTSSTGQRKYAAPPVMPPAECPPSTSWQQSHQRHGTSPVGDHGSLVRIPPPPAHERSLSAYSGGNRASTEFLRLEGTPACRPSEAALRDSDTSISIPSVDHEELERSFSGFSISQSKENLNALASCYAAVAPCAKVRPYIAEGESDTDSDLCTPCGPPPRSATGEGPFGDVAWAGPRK
# KCNQ2 inh: inhibitors of rat KCNQ2 potassium channel; O88943; CHO-K1 KCNQ2, FluxOR thallium flux, 20 min; active compounds read low; B-score at 10 µM; 310,000 tested, 1.1% active;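 active = fluorescence ratio B-score at most minus 3 library SDs, with starting brightness B-score within 2 library SDs, cut at about -5.5 in these data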
# * marks the source's active call; other numbers are inactive results; i = inactive; x = no result shown. Hits are enriched below; roughly 1.6% of the tested compounds scored in any of these assays.
SMILES,KCNQ2 pot,KCNQ2 inh
O=C(Nc1ccc(Cl)cc1)N1CCCC(Cn2cccc2)C1 (centres undefined),1.1,i
CC(NC(=O)Nc1ccc(Cl)cc1)c1ccccc1 (centres undefined),x,i
CCc1cc(C(=O)O)c(NC(=O)C(c2ccccc2)c2ccccc2)s1,1.3,i
CC1CCN(C(=O)c2ccccc2SCC(=O)NCC2CCCCC2)CC1,-6,-6*
Cc1c(NC2=NC3(CCCCC3)Cc3ccccc32)c(=O)n(-c2ccccc2)n1C,0.57,i
COc1ccccc1C(=O)NNC1=C(C(=O)C(F)(F)F)CCC1,3.7,i
O=C1C2C3CCC(CC3)C2C(=O)N1c1ccccc1 (centres undefined),x,i
CC(C)c1ccc(NC(=O)C2CC(=O)Nc3nc4ccccc4n32)cc1 (centres undefined),1.3,i
CN(CC(=O)NCc1ccccc1Cl)CC(=O)Nc1cccc(F)c1,x,i
Cc1cc(C)n(-c2nc3ccccc3nc2N2CCN(S(=O)(=O)c3ccc4ccccc4c3)CC2)n1,-5.9,-5.9*
C/C(=N\Nc1nc(C)c(C)s1)c1ccc([N+](=O)[O-])cc1,5.4*,i
COc1ccc(C(C)NC(=S)NC2CCCC2)cc1OC (centres undefined),0.16,i
COc1cc(C)nc(N(Cc2ccccc2)S(=O)(=O)c2ccccc2)n1,x,i
O=C(NC(=S)Nc1cccnc1)c1cc2ccccc2o1,8.1*,i
Cc1ccc(OCCOCCN2CCN(C)CC2)c(C(C)(C)C)c1,0.05,i
Cc1cccc(COCC(Cc2ccccc2)N2CCN(C(=O)c3cc(Cl)cc(Cl)c3)CCC2=O)c1 (centres undefined),x,i
Fc1cccc(CSc2ccc(-c3ccc4c(c3)OCO4)nn2)c1,x,i
CCN(c1ccccc1)S(=O)(=O)c1cccc(C(=O)N(C)CCOc2ccccc2)c1,x,i
CCN(CC)CCNc1nc(-c2ccccc2)nnc1C(F)(F)F,9*,i
CC(c1nnc(SCC(=O)Nc2cc([N+](=O)[O-])ccc2F)n1Cc1ccccc1)N(C)C (centres undefined),x,i
CC(=O)Oc1ccc2c(=O)c(Oc3ccccc3)coc2c1OC(C)=O,2,i
CCc1ccc(CN(C)C(C)C(=O)NCc2ccccc2)cc1 (centres undefined),x,i
COc1ccccc1NC(=O)/C(=C/c1cccc([N+](=O)[O-])c1)c1ccccc1,-6,-6*
Cc1ccc(C)c(NS(=O)(=O)c2ccc(-c3cnc(C4CC4)o3)cc2)c1,-6.8,-6.8*
Cc1cccc(OCCCOc2cccc3cccnc23)c1C,x,i
SMILES,KCNQ2 pot,KCNQ2 inh
O=C(c1ccc(-n2ccnc2)cc1)N1CCCC(CO)(Cc2cccc(Cl)c2)C1 (centres undefined),0.59,i
O=C(CC1C(=O)N(c2ccccc2)C(=S)N1c1ccccc1)c1ccc(Br)cc1 (centres undefined),-6.4,-6.4*
CCCCc1ccc(-c2ccc(C)cc2O)nc1,3.3,i
Fc1ccccc1Cc1noc(CN2CCC(OCc3cccnc3)CC2)n1,0.81,i
CCCCc1ccc(NC(=O)CC(C)(C)C)cc1,14*,i
Cc1ccc(C)c(Cn2c3ccccc3c3cnn(CC(=O)NCc4ccccn4)c(=O)c32)c1,1.2,i
CCCN1CC(=O)N2Cc3[nH]c4ccccc4c3C[C@H]2C1=O,x,i
COc1ccc(-c2nc(CS(=O)(=O)CC(=O)NCc3ccccc3Br)c(C)o2)cc1,-7.8,-7.8*
CCOC(=O)CSc1nc2ccccc2c(=O)n1CC,0.49,i
CCc1nc(N2CCN(Cc3ccc4c(c3)OCO4)CC2)c2oc3ccccc3c2n1,-6.5,-6.5*
COC(=O)c1cc(=O)n(Cc2ccc(F)cc2)c(=Nc2ccccc2)s1,-5.8,-5.8*
CCN(CC)CCN(C(=O)c1ccc2c(c1)CCCC2)c1nc2c(C)cccc2s1,-8.1,-8.1*
CCn1c(=O)c(C(=O)NCCc2ccc(OC)c(OC)c2)c(O)c2ccccc21,x,i
Cc1cccc(S(=O)(=O)N(CC(=O)Nc2ccccc2C)Cc2ccco2)c1,-5.8,-5.8*
CCOC(=O)C(N)CSC1CC(=O)N(CCc2ccccc2)C1=O (centres undefined),1,i
COc1ccc(NC(=O)NNC(=O)c2ccc3ccccc3c2O)c(OC)c1,x,i
O=C(CCCCN1CCCCC1)c1ccccc1,0.54,i
Oc1c(Cl)cc(Cl)cc1C=Nc1ccc(N2CCOCC2)cc1,4.3,i
C=CCn1c(=O)c(C(=O)Nc2ccccc2C(=O)OCC)c(O)c2ccccc21,x,i
Cc1cc(S(=O)(=O)N2CCCOC2CNC(=O)C(=O)NCc2ccco2)ccc1F (centres undefined),0.41,i
CCOc1ccc(S(=O)(=O)N(CC(=O)NC2CCCC2)c2ccc(F)cc2)cc1,0.21,i
Cc1ccc(N(C)S(=O)(=O)c2cccc(C(=O)NCC(c3cccs3)N3CCOCC3)c2)cc1 (centres undefined),-6.8,-6.8*
Cn1nc(C(=O)Nc2ccccc2N2CCCC2)c2ccccc2c1=O,-5.6,-5.6*
CCN1CCN(C(c2cccs2)C(C)NC(=S)NC2CCCCC2)CC1 (centres undefined),x,i
CCOC(=O)c1c(C)n(C)c2ccc(OCC(O)CNCCc3ccccc3)cc12 (centres undefined),0.08,i
SMILES,KCNQ2 pot,KCNQ2 inh
CCOC(=O)c1ccc(N=c2sc(C(=O)OC)cc(=O)n2Cc2ccc3c(c2)OCO3)cc1,-5.9,-5.9*
COc1ccc(F)cc1S(=O)(=O)Nc1ccc(C)cc1,x,i
CN(C(=O)CSCC(=O)O)C1CCCCC1,0.9,i
CCOC(=O)C1=C(C)NC(C)=C(C(=O)OC)C1c1cccc([N+](=O)[O-])c1 (centres undefined),x,i
COc1ccc(Cc2c(Cl)ncnc2Cl)cc1,x,i
Cc1cccc(Nc2nc(N)nc(CN3CCN(C)CC3)n2)c1,0.06,i
Cc1cc(Sc2ncnc(N)c2[N+](=O)[O-])ncn1,-5.9,-5.9*
COc1cc(N/N=C(\C)c2ccc(N)cc2)nc(-c2ccccc2)n1,-6.8,-6.8*
CCOc1ccc(CCNC(=O)Cn2nc(C)c3c(C)n(-c4ccccc4)nc3c2=O)cc1OCC,1.2,i
COc1ccc(/C=C/C(=O)c2ccccc2)cc1COc1ccccc1F,-7.6,-7.6*
CCN(C(=O)COC(=O)c1ccc(Cl)cc1N)C1CCCCC1,-6.4,-6.4*
O=C(N/C(=C\c1ccco1)C(=O)N1CCOCC1)c1ccc([N+](=O)[O-])cc1,0.26,i
Cc1cccc(NC(=O)CCNC(=O)c2ccco2)c1C,x,i
Cc1ccccc1OCCN(C#N)c1nc(N(C)C)nc(N(C)C)n1,x,i
O=C(c1ccc(OCCN2CCCCC2)cc1)c1c(-c2ccc(O)cc2)sc2cc(O)ccc12,-6,-6*
CCC(=O)c1ccc(OCC(O)CN(CCc2ccccc2)Cc2ccccc2)cc1 (centres undefined),-7.6,-7.6*
C(#Cc1ccccc1)CN1CCN(c2ccccn2)CC1,0.75,i
COc1ccccc1N1CCN(S(=O)(=O)c2cnc[nH]2)CC1,x,i
COC1(OC)C(/C=C/c2ccc(C)cc2)C(C#N)(C#N)C1(OC)OC (centres undefined),-7.5,-7.5*
